SMILES strings stand for the structures.

The experiment is described as follows: Peg3 promoter luciferase inhibitors, potency, dose response, cell-based, HeLa, CREF/GAPDH counter-screen panel (AID 624167). To be noted: CREF/GAPDH counter-screens; run 1, dose range 1, at 100 µM (top of the series). Background: The purpose of a counterscreen is to sort out artefacts and off-target activity.
For orientation: inhibition means the drop in the measured response relative to a control, in per cent. Regarding `CCCC(=O)NC(c1ccc(N(C)C)cc1)c1ccc2cccnc2c1O` (stereo not drawn), the inhibition is 25.9%.

With `CC(=O)c1sc2c(c1OC(=O)c1ccc(Cl)cc1Cl)c(=O)n(-c1ccccc1)c(=S)n2-c1ccccc1`, the inhibition was 85.9%.

Consider `O=C(O)c1ccc(N/N=C/c2ccc3c(c2)OCO3)cc1`, for which the inhibition is 96.9%.

For `CCCCC(=O)NC(c1ccccc1)c1ccc2cccnc2c1O` (stereo not drawn), the inhibition stood at 47.5%.

Turning to `COc1ccc(C(NC(C)=O)c2ccc3cccnc3c2O)c(OC)c1` (stereo not drawn), the inhibition was -5.47%.

As for `CCc1ccc(/C=C2\SC(=S)N(CCCC(=O)Nc3cc(C)on3)C2=O)cc1`, the inhibition is 75.9%.

As to `O=C(NNC(=O)c1cccnc1SCc1cccc([N+](=O)[O-])c1)c1ccccn1`, the inhibition turned out to be 6.38%.

As for `O=C(N/N=C/c1sc(N2CCOCC2)nc1-c1ccccc1)c1cccc(S(=O)(=O)N2CCCC2)c1`, the inhibition was determined as 52%.

Take `CC(C)(C)c1ccc(Cn2c(=O)cnc3ccccc32)cc1`: the inhibition came to 88.2%.

Take `CS(=O)(=O)Nc1cccc(NC(=O)C2Cc3c(-c4cccc(F)c4)ccnc3O2)c1` (stereo not drawn): the inhibition turned out to be 74.9%.

As to `O=C(N/N=C\c1c(O)ccc2ccccc12)c1cncc(Br)c1`, the inhibition amounted to 65.3%.

Take `O=C(O)c1ccc(N/N=C/c2ccc(OC(=O)c3cccc(Cl)c3)cc2)cc1`: the inhibition was determined as 96.4%.

For `COc1cc(CNCCCN2CCOCC2)cc(Br)c1OCc1ccc(Cl)cc1`, the inhibition turned out to be 99.6%.

As for `CCCC(=O)NC(c1ccc(C(C)C)cc1)c1ccc2cccnc2c1O` (stereo not drawn), the inhibition turned out to be 54.3%.

For `C=C1CC2(OC1=O)c1ccccc1CCc1ccccc12`, the inhibition was 100%.

In the case of `CCC(C)Cn1c(O)cc2nn(-c3nc4ccccc4s3)c(=O)c-2c1C` (stereo not drawn), the inhibition was determined as 99.6%.

Take `O=c1cnnc(N/N=C/c2ccccn2)[nH]1`: the inhibition is 3.68%.

Regarding `CC(/C=C/c1ccccc1)=N/NC(=O)c1cc([N+](=O)[O-])cc([N+](=O)[O-])c1`, the inhibition amounted to 5.41%.

With `O=C(CCl)N1c2ccccc2Sc2ccc3ccccc3c21`, the inhibition came out at 100%.

For `CS(=O)(=O)Nc1cccc(NC(=O)C2Cc3c(-c4ccccc4)ccnc3O2)c1` (stereo not drawn), the inhibition came out at 0.156%.

For the compound `CN(C)S(=O)(=O)c1ccc(-c2csc(N/N=C/c3ccc(O)cc3)n2)cc1`, the inhibition came to 91.3%.

Consider `CCCCCCCNC(=O)C1(CC2CC(c3cccc(Br)c3)=NO2)CCNCC1` (stereo not drawn), for which the inhibition was determined as 95%.

As for `CCSc1nc2ccccc2n1C(=O)/C=C\c1ccc(OC)c(OC)c1`, the inhibition was 77.4%.

Regarding `Cc1ccc(-n2c(N)c(C(=O)Nc3c(C)n(C)n(-c4ccccc4)c3=O)c3nc4ccccc4nc32)cc1`, the inhibition turned out to be 77.5%.

Regarding `CCC(c1ccc(O)c(O)c1)C(CC)c1ccc(O)c(O)c1` (stereo not drawn), the inhibition worked out at 99%.

`C(=N\Nc1ccc2ccccc2n1)/c1ccc2c(c1)OCCO2`: the inhibition came to 99.5%.

Turning to `CCC(=O)NC(c1ccc(C)cc1)c1ccc2cccnc2c1O` (stereo not drawn), the inhibition was determined as 36.2%.

As for `COc1cc(Nc2c3ccccc3nc3ccccc23)cc(OC)c1OC`, the inhibition came to 95.9%.

With `CCN(CC)S(=O)(=O)c1cccc(C(=O)N/N=C(\C)c2ccc(O)cc2O)c1`, the inhibition is -75.3%.

As for `Cc1cc(Br)ccc1NC(=O)CNC(=O)Cn1ncc(Cl)c(Cl)c1=O`, the inhibition is 98.5%.

Regarding `COc1ccc(-n2c(O)c(/C=N/Nc3nc(C)cc(C)n3)c3ccccc3c2=O)cc1OC`, the inhibition is -8.04%.

Consider `COc1cc(OC)c2cc(C(=O)N/N=C/c3ccccc3O)[nH]c2c1`, for which the inhibition came to 79.9%.

Consider `COc1cc(/C=C2\SC(=Nc3ccccc3OC)NC2=O)ccc1O`, for which the inhibition worked out at 43.9%.

(Values after PubChem BioAssay AID624167 (Sanford-Burnham Center for Chemical Genomics, 2012).)
